# Assay results as given in PubChem BioAssay (NCATS).
# Records with an inconclusive call do not appear. Where a call stands in place of a potency, no number is given. Active and inactive are the calls of the source. Calls follow the shape of the dose curve; as a rule, active = well fitted curve in the direction sought with a large enough effect; inconclusive = small, poorly fitted or top-dose-only effect, or another doubt; inactive = no such curve, though single readings can be large; an effect the other way counts as inactive or inconclusive.
# Tests used:
# [1] = biological target: Metallo-beta-lactamase type 2 (Klebsiella pneumoniae) (UniProt C7C422); experiment: qHTS to identify inhibitors of the New Delhi Metallo-beta-lactamase (NDM): assay validation screen against the NCATS LOPAC Collection (AID 1794843);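 also: nitrocefin turnover by NDM-1 measured as 485 nm absorbance at plateau; series mostly up to about 38 µM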
# Method in brief: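 NDM-1 at 2 nM final in 50 mM HEPES pH 7.0, 1 uM ZnSO4, 0.01% Tween20, preincubated with LOPAC compounds pinned in DMSO; 50 uM nitrocefin (stock) added. Hydrolysis read as absorbance at 485 nm in the plateau phase.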
# [2] = biological target: Glutathione peroxidase 1 (Homo sapiens) (UniProt P07203); experiment: Primary qHTS Assay for Inhibitors of Recombinant Selenoprotein Glutathione Peroxidase 1 (GPX1) (AID 1845191); also: nearly all actives have a fitted effect of over 65% in size; also: potency is read from the fitted curve at half-maximal effect
# Method in brief: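 Recombinant GPX1 (10 nM final) was preincubated with compound for 30 min at room temperature, then reacted with 1 mM GSH, 0.5 mM CHP, 0.5 mM NADPH and 100 nM glutathione reductase; NADPH fluorescence (340/450 nm) was read at 0 and 15 min.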
# [3] = biological target: Luciferin 4-monooxygenase (Photinus pyralis) (UniProt P08659); experiment: Primary firefly luciferase (FLuc) qHTS assay for identification of artifact compounds. (AID 1845220); conditions: outcome: dose series up to 54.1 µM; also: nearly all actives have a fitted effect of over 60% in size
# Method in brief: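 In this counter-screen for luciferase artifacts, test compounds met substrate (10 uM each luciferin and ATP) before 10 nM enzyme started the reaction. Light output was measured 5 min later.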
# [4] = Primary fluorescence-based thiol-reactive (MSTI) qHTS assay for identification of artifact compounds. (AID 1845221);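 also: series mostly up to about 54 µM; thiol-reactive compounds lower the probe fluorescence signal; nearly all actives have a fitted effect of over 65% in size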
# Method in brief: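 MSTI probe at 4 uM final in 2% DMSO/PBS pH 7.4; compounds, 1 h at room temperature in dark. Fluorescence Ex/Em 525/598 nm, normalised to Acetyl-MSTI and MSTI, fitted to 4-parameter Hill.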
# [5] = test system: Nanoluciferase (engineered Oplophorus gracilirostris luciferase); experiment: Primary Nanoluciferase (NLuc) qHTS assay for identification of artifact compounds. (AID 1845222);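 also: NLuc secreted into diluted conditioned medium of S16 cells; series mostly up to about 54 µM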
# Method in brief: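 Using secreted nanoluciferase in S16 culture medium (0.22 um filtered, 1:55 dilution), compounds were preincubated 15 min at RT. Signal was generated with Nano-Glo reagent (1:100) over 5 min.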
# [6] = biological target: Phospholipid hydroperoxide glutathione peroxidase GPX4 (Homo sapiens) (UniProt P36969); experiment: Primary qHTS Assay for Inhibitors of Recombinant Selenoprotein Glutathione Peroxidase 4 (GPX4) (AID 1845192); also: nearly all actives have a fitted effect of over 65% in size
# Method in brief: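 GR-coupled readout: 100 nM GR, 1 mM GSH, 0.5 mM NADPH; NADPH fluorescence (ex 340/em 450 nm) read at t=0 and after 15 min RT. GPX4 200 nM, preincubated 30 min with compound; substrate 0.5 mM CHP.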
# Sequence of Metallo-beta-lactamase type 2 (Klebsiella pneumoniae) (C7C422 whole entry, looked up): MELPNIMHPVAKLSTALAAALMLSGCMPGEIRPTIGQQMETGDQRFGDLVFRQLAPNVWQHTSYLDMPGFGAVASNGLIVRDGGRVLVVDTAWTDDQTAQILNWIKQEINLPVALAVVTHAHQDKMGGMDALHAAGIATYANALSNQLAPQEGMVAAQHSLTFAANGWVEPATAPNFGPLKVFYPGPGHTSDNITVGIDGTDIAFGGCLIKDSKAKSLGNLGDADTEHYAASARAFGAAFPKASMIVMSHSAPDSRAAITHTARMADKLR
# Sequence of Phospholipid hydroperoxide glutathione peroxidase GPX4 (Homo sapiens) (P36969 whole entry, looked up): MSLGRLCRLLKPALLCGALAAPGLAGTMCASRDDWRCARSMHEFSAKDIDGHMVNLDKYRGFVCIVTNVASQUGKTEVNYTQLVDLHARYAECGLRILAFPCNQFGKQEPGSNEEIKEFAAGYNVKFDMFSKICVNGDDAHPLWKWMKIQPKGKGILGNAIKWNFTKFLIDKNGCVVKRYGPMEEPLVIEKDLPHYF
# Sequence of Glutathione peroxidase 1 (Homo sapiens) (P07203 whole entry, looked up): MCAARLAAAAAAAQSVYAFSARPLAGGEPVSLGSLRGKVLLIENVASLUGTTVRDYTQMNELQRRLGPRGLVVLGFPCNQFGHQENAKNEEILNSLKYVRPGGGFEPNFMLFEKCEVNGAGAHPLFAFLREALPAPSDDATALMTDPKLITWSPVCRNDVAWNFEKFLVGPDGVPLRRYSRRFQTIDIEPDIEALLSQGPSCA
compound,measurement,setting,value
C[C@@H]1O[C@@H](O[C@H]2C[C@@H](O)[C@]3(CO)[C@H]4[C@H](O)C[C@]5(C)[C@@H](C6=CC(=O)OC6)CC[C@]5(O)[C@@H]4CC[C@]3(O)C2)[C@H](O)[C@H](O)[C@H]1O,outcome,[1],inactive
same,Potency,[2],inactive
same,outcome,[3],inactive
same,outcome,[4],inactive
same,outcome,[5],inactive
COC1(CS(=O)c2ccccc2)CCN(CCc2c[nH]c3ccc(F)cc23)CC1 (stereo unspecified),Potency,[2],inactive
Oc1ccccc1-c1ccccc1,Potency,[2],inactive
C=C1C[C@@H]2[C@H](CC[C@]3(C)C(=O)CC[C@@H]23)[C@@]2(C)C=CC(=O)C=C12,Potency,[2],inactive
Clc1ccc(CCC(Cn2ccnc2)Sc2c(Cl)cccc2Cl)cc1 (stereo unspecified),Potency,[2],inactive
COc1ccccc1N1CCNCC1,outcome,[1],inactive
same,Potency,[2],inactive
same,Potency,[6],inactive
Cc1ncc(CNC(=O)N(CCCl)N=O)c(N)n1,outcome,[1],inactive
same,Potency,[2],inactive
same,Potency,[6],inactive
C=CCN1CC[C@]23c4c5ccc(O)c4O[C@H]2C(=O)CC[C@@]3(O)[C@H]1C5,Potency,[2],inactive
COc1ccc2c(c1OC)CN1CCc3cc4c(cc3C1C2)OCO4 (stereo unspecified),Potency,[2],inactive
Cn1c(CCCC(=O)O)nc2cc(N(CCCl)CCCl)ccc21,outcome,[1],inactive
same,Potency,[2],inactive
same,Potency,[6],inactive
c1ccc2c(c1)OCC(C1=NCCN1)O2 (stereo unspecified),outcome,[1],inactive
same,Potency,[2],inactive
same,Potency,[6],inactive
COc1ccc(Cc2nccc3cc(OC)c(OC)cc23)cc1OC,Potency,[2],inactive
CCC(C(N)=O)N1CCCC1=O (stereo unspecified),Potency,[2],inactive
O=c1[nH]c2ccccc2n1C1CCN(CCCC(c2ccc(F)cc2)c2ccc(F)cc2)CC1,outcome,[1],inactive
same,Potency,[2],inactive
same,Potency,[6],inactive
same,outcome,[3],inactive
same,outcome,[4],inactive
same,outcome,[5],inactive
Cc1cccc(C)c1NC(=O)CN1CCCC1=O,outcome,[1],inactive
same,Potency,[2],inactive
same,Potency,[6],inactive
CCCN1CCC[C@@H]2Cc3[nH]ncc3C[C@H]21,outcome,[1],inactive
same,Potency,[2],inactive
same,Potency,[6],inactive
CC(O)(CS(=O)(=O)c1ccc(F)cc1)C(=O)Nc1ccc(C#N)c(C(F)(F)F)c1 (stereo unspecified),outcome,[1],inactive
same,Potency,[2],inactive
same,outcome,[3],inactive
same,outcome,[4],inactive
same,outcome,[5],inactive
CN(C)CCN(C)CCc1ccc(Cl)c(Cl)c1,Potency,[2],inactive
CCN(CC)C(=O)N[C@@H]1C=C2c3cccc4[nH]cc(c34)C[C@@H]2N(C)C1,Potency,[2],inactive
same,Potency,[6],inactive
C[C@H]1O[C@@H](O[C@H]2[C@@H](O)C[C@H](O[C@H]3[C@@H](O)C[C@H](O[C@H]4CC[C@@]5(C)[C@H](CC[C@@H]6[C@@H]5CC[C@]5(C)[C@@H](C7=CC(=O)OC7)CC[C@]65O)C4)O[C@@H]3C)O[C@@H]2C)C[C@H](O)[C@@H]1O,Potency,[2],inactive
same,Potency,[6],inactive
same,outcome,[3],inactive
same,outcome,[4],inactive
same,outcome,[5],inactive
C=C1CC[C@@]2(O)[C@H]3Cc4ccc(O)c5c4[C@@]2(CCN3CC2CC2)[C@H]1O5,Potency,[2],inactive
same,Potency,[6],inactive
CC(=O)Nc1cc([As](=O)(O)O)ccc1O,Potency,[2],inactive
O=[N+]([O-])c1cc([As](=O)(O)O)ccc1O,Potency,[2],inactive
O=C(O)C(=O)c1cn(Cc2ccccc2)c2ccc(-c3ccc(OC(F)(F)F)cc3)cc12,Potency,[2],inactive
same,outcome,[3],inactive
same,outcome,[4],inactive
same,outcome,[5],inactive
FC(F)(F)c1cccc(C2=CCN(CCc3ccc4ccccc4c3)CC2)c1,Potency,[2],inactive
same,Potency,[6],inactive
C#CCN(C)[C@H](C)Cc1ccccc1,Potency,[2],inactive
same,Potency,[6],inactive
O=P1(NCCCl)OCCCN1CCCl (stereo unspecified),Potency,[2],inactive
same,Potency,[6],inactive
Oc1ccc(Cl)cc1Cc1ccccc1,Potency,[2],inactive
same,Potency,[6],inactive
COC[C@H]1OC(=O)c2coc3c2[C@@]1(C)C1=C(C3=O)C2CCC(=O)[C@@]2(C)C[C@H]1OC(C)=O (stereo partly specified),Potency,[2],inactive
same,Potency,[6],inactive
same,outcome,[3],inactive
same,outcome,[5],inactive
COc1ccc(C(=O)c2c(C)n(CCN3CCOCC3)c3ccccc23)cc1,Potency,[2],inactive
same,Potency,[6],inactive
C[C@]12CC[C@H]3[C@@H](CCC4=CC(=O)CC[C@@H]43)[C@@H]1CC[C@@H]2OC(=O)CCc1ccccc1,Potency,[2],inactive
CNC(=O)c1ccc(N2C(=S)N(c3ccc(C#N)c(C(F)(F)F)c3)C(=O)C23CCC3)cc1F,Potency,[2],inactive
same,Potency,[6],inactive
same,outcome,[3],inactive
same,outcome,[4],inactive
same,outcome,[5],inactive
Cn1cc(C2=C(c3cn(C4CCN(Cc5ccccn5)CC4)c4ccccc34)C(=O)NC2=O)c2ccccc21,Potency,[2],inactive
same,Potency,[6],inactive
CN(C)[C@@H]1C(=O)C(C(N)=O)=C(O)[C@@]2(O)C(=O)C3=C(O)c4c(O)cccc4[C@@](C)(O)[C@H]3C[C@@H]12,Potency,[2],inactive
same,Potency,[6],inactive
CNC(=O)N1N=C(c2ccc(N)cc2)c2cc3c(cc2CC1C)OCO3 (stereo unspecified),Potency,[2],inactive
same,outcome,[3],inactive
same,outcome,[5],inactive
C[C@]12CCC(=O)C(O)=C1CC[C@@H]1[C@@H]2CC[C@]2(C)C(=O)CC[C@@H]12,Potency,[2],inactive
same,Potency,[6],inactive
COC[C@@H](NC(C)=O)C(=O)NCc1ccccc1,Potency,[2],inactive
same,Potency,[6],inactive
CC(C)(C)NCC(O)c1cc(Cl)c(N)c(Cl)c1 (stereo unspecified),Potency,[2],inactive
same,Potency,[6],inactive
N[C@@H](Cc1ccc(N(CCCl)CCCl)cc1)C(=O)O,Potency,[2],inactive
same,Potency,[6],inactive
Oc1cccc2cccnc12,Potency,[2],inactive
OCCOc1ccccc1,Potency,[2],inactive
same,Potency,[6],inactive
c1ccc2c(c1)Nc1ccccc1S2,Potency,[2],inactive
same,Potency,[6],inactive
O=C1CC[C@@]2(O)[C@H]3Cc4ccc(O)c5c4[C@@]2(CCN3CC2CC2)[C@H]1O5,Potency,[2],inactive
same,Potency,[6],inactive
CCC(COC(=O)c1cc(OC)c(OC)c(OC)c1)(c1ccccc1)N(C)C (stereo unspecified),Potency,[2],inactive
same,Potency,[6],inactive
Cc1cc(SCc2sc(-c3ccc(C(F)(F)F)c(F)c3)nc2C)ccc1OCC(=O)O,Potency,[2],12.8 µM (active)
same,outcome,[4],inactive
same,outcome,[5],inactive
C=C(C)[C@H]1Cc2c(ccc3c2O[C@@H]2COc4cc(OC)c(OC)cc4[C@@H]2C3=O)O1,Potency,[2],inactive
